In PubChem BioAssay (NCATS):
Records with an inconclusive call do not appear. Where a call stands in place of a potency, no number is given. Calls of active or inactive are those of the source. The call rests on the fitted dose curve; in most records, active means well fitted activation curve with a large enough effect; inconclusive means small, poorly fitted or top-dose-only effect; inactive means flat fitted curve, though single readings scatter.

These molecules were tested against Cellular tumor antigen p53 (Homo sapiens) (UniProt P04637) (assay: Primary qHTS for small molecule compounds that upregulate eGFP-tagged delta133p53alpha (in C-terminal) cells. (AID 2060324)). Conditions: NCI-H358 delta133p53alpha-eGFP (C-terminal tag), GFP fluorescence imaging, 24 h; series mostly up to 57.5 µM.
From the text: Assay Development and Screening Technology
National Center for Advancing Translational Sciences (NCATS),
National Institute of Health (NIH), Rockville, Maryland
Cellular senescence (CS) is one of the hallmarks of aging and age-related diseases. Senescent cells are characterized by an irreversible growth arrest, an increase in senescence-associated beta-galactosidase (SA-beta-gal) activity and p16INK4a expression, an activation of the DNA damage response pathways, and the emergence of a senescence-associated secretory phenotype (SASP).
Delta133p53alpha, a human/primate-specific p53 protein isoform, delays or inhibits the induction of CS and SASP in various types of human cells, including progeria-derived fibroblasts, primary normal astrocytes, and CD8+ T lymphocytes. Induction of delta133p53alpha with small molecule compounds may provide therapeutic opportunities for inhibition of senescence/SASP-associated pathologies in progeria syndromes, astrocyte-mediated neuroprotection in neurodegenerative diseases, and possibly prevention and treatment of a wider range of senescence- and aging-associated diseases.
Here we report the development and validation of a cell-based quantitative high throughput screening (qHTS) assay in 1,536-well format. This qHTS assay uses the NCI-H358 cell line with doxycycline-inducible expression of enhanced green fluorescent protein (eGFP)-tagged delta133p53alpha, which allows efficient and highly quantitative measurement of the protein levels.
PROTOCOL TABLE (as described by Inglese J, Shamu CE and Guy RK. 2007)
SEQUENCE No. (e.g., 1, 2, 3, etc.); […] (e.g., Cells, Incubation, Reagent, etc.); VALUE; DESCRIPTION.
1; Cells; 4uL; 800 doxycycline treated cells / well in doxycycline-free media, 1536-well black, clear-bottom low base Aurora microplates.
2; Compounds; 23 nL; Kalypsis pin tool (Wako) equipped with 1536-well pin heads, 5-azacytidine positive control.
3; Incubation; 24 hr; 37C, 5% CO2; 95% relative humidity.
4; Aspiration; 1x; BioTek EL406 washer dispenser (Agilent).
5; Fixing; 3.5% paraformaldehyde, BioTek EL406 washer dispenser (Agilent).
6; Washing; 1x PBS; BioTek EL406 washer dispenser (Agilent).
7; Nuclei staining; 1:1000 dilution of Hoechst 33342 (Thermofisher), BioTek EL406 washer dispenser (Agilent).
8; Incubation; 20 min; in the dark at room temperature.
9; Washing; 2x, 1x PBS (ThermoFisher), BioTek EL406 washer dispenser (Agilent).
10; Reagent; 10 uL; 1x PBS per well, sealed with clear adhesive tape.
11; Detection; Fluorescence, Acumen eX3 laser scanning cytometer (STP Labtech), GFP filters […].
NOTES (numbers refer to sequence numbers above).
1. NCI-H358 cells expressing eGFP-tagged delta133p53alpha were grown in T75 culture flasks and treated with doxycycline for 24h, at 10 ng/ml for eGFP-D133p53a cells (N-terminal cell) and 100 ng/ml for D133p53a-eGFP cells (C-terminal cells). Cells were trypsinized, counted using a Counted 3 Automated Cell Counter (Thermo Fisher), and diluted to a concentration of 200,000 cells/ml. A Multidrop Combi Reagent Dispenser (ThermoFisher) was used to dispense 800 cells/well in […] of doxycycline-free media, into 1536-well black/clear bottom low base plates (AuroraMicroplates).
2. After plating cells, 23 nl of compound library, DMSO vehicle control or positive control (5-azacytidine) were transferred by Pin Tool (Wako). The plate map layout was the same for each plate: (column 1) non-doxycycline treated cells + DMSO vehicle control; (column 2) doxycycline treated cells + DMSO vehicle control baseline; (column 3) doxycycline treated cells + positive control 57.5 uM final concentration 5-azacytidine; (column 4) doxycycline treated cells + serial dilution of 5-azacytidine, 16-point 1:2 titration spanning 1.8 nM to […] final concentration; (columns 5-48) doxycycline treated cells + titration of library compounds.
3. Cells were incubated at 37 °C, 5 % CO2, 95% RH with breathable metal lid for 24h.
4-10. […] […]
Potency means the concentration at half of the fitted maximal effect.

Chain of Cellular tumor antigen p53 (Homo sapiens) (P04637 whole entry, looked up): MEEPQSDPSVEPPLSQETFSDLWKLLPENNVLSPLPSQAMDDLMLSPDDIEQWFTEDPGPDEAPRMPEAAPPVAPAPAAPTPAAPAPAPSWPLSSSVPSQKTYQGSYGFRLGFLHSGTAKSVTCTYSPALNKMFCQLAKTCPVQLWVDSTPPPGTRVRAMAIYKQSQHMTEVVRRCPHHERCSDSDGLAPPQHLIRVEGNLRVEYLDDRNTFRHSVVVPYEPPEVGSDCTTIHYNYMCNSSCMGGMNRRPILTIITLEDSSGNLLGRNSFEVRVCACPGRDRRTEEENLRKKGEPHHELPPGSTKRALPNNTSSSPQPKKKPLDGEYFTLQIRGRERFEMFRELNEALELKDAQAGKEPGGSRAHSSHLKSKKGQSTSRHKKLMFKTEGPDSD

Compound	Potency
Nc1cc2c(ncn2CCOCP(=O)(O)O)c(=O)[nH]1	inactive
CC1=NN=C(c2ccc(N)cc2)c2cc3c(cc2C1)OCO3	21.3 µM (active)
O=[N+]([O-])c1cc(O)c(O)c([N+](=O)[O-])c1	inactive
CN1C[C@H](CNC(=O)OCc2ccccc2)C[C@@H]2c3cccc4c3c(cn4C)C[C@H]21	inactive
C[N+]1(C)C2CCC1CC(OC(=O)C(CO)c1ccccc1)C2 (stereo not given)	inactive
Cc1sc2ccccc2c1CC1=NCCN1	inactive
CC(=O)[C@H]1CC[C@H]2[C@@H]3CC[C@H]4C[C@H](O)CC[C@]4(C)[C@H]3C(=O)C[C@]12C	inactive
NCC1(CC(=O)O)CCCCC1	inactive
NCCc1c[nH]c2ccc(C(N)=O)cc12	inactive
CC(N)Cc1c[nH]c2ccc(OCc3cccs3)cc12 (stereo not given)	inactive
CCNC(=O)[C@H]1O[C@@H](n2cnc3c(N)ncnc32)[C@H](O)[C@@H]1O	inactive
NCCc1ccc(O)cc1	inactive
C[N+]1(C)CCc2cc3c(cc2[C@H]1[C@@H]1OC(=O)c2c1ccc1c2OCO1)OCO3	inactive
NC(CCCCCP(=O)(O)O)C(=O)O (stereo not given)	inactive
S=C(NC1CCCCC1)N1CCC(c2cnc[nH]2)CC1	inactive
COc1ccc(CNC(=O)/C=C/c2ccc3[nH]cc(CCN(C)C)c3c2)cc1	inactive
COC(=O)[C@@H](N)CCCN=C(N)N[N+](=O)[O-]	inactive
N#CC(C#N)=Cc1ccc(O)c(O)c1	inactive
O=S1(=O)N(CCN2CC=C(c3c[nH]c4cc(F)ccc34)CC2)c2cccc3c2N1CCC3	inactive
CCCN(CCC)[C@H]1CCc2c(F)ccc(O)c2C1	inactive

Compound	Potency
CNCCc1c[nH]c2ccc(O)cc12	inactive
OC1CCCCC1N1CCC(c2ccccc2)CC1 (stereo not given)	inactive
COc1ccc(C(=O)N2CCCC2=O)cc1	inactive
COc1ccc2c(c1O)-c1cccc3c1[C@@H](C2)N(C)CC3	inactive
CC(C)Oc1cccnc1N(C)C1CCN(Cc2ccccc2)CC1	inactive
[Cl-].[Cl][Pt].[NH2-].[NH2-].c1ccncc1	inactive
Cc1[nH]c2ccc(O)cc2c1CCN	inactive
COc1ccccc1N1CCNCC1	inactive
Nc1ccc(CCN2CCN(c3cccc(C(F)(F)F)c3)CC2)cc1	inactive
CCCN(CCC)[C@@H]1CCc2ccc(O)cc2C1	inactive
NC(N)=NOCC[C@H](N)C(=O)O	inactive
CC(=O)c1c(O)c(C)c(O)c(Cc2c(O)c3c(c(C(=O)/C=C/c4ccccc4)c2O)OC(C)(C)C=C3)c1O	inactive
O=C1CCCN1CC#CCN1CCCC1	inactive
NC1CC1c1ccccc1 (stereo not given)	inactive
CC(C)=CCOc1c2occc2cc2ccc(=O)oc12	inactive
CN1CC[C@@]2(C)c3cc(O)ccc3N(C)C12 (stereo not given in full)	inactive
c1ccc2sc(C3(N4CCCCC4)CCCCC3)cc2c1	inactive
NC(CP(=O)(O)O)C(=O)O (stereo not given)	inactive
CN1CCc2cccc(Cl)c2CC1	inactive
Clc1cc(I)cc(Cl)c1NC1=NCCN1	inactive
